# Sampled rows, rich in hits. Any-hit rate of the full collection: about 1.2%.
# PGK inhibitor – blocks T. brucei phosphoglycerate kinase. 380,000 tested, 0.043% active. P07378. Potency, µM (series often up to 57.5 µM), inactives show at the top dose activity change, negative = inhibition, most hits filed as inhibitors. PGK/GAPDH coupled, Kinase-Glo luminescence, 60 min; also: potency is read from the fitted curve at half-maximal effect; nearly all actives have a fitted effect of over 60% in size
#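 Luminescent ATP detection (Kinase-Glo Plus) follows a 60-minute room-temperature incubation, with wells lacking PGK as controls. Buffer: 100 mM TEA (pH 7.6), 5 mM MgCl2, 0.01% Tween-20. Coupling enzyme GAPDH (100 nM final) supplies unstable 1,3-BPG in-well.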
# PI5P4Ka inh – PI5P4K alpha (human) kinase inhibition; PI5P4Kalpha enzyme, ADP-Glo luminescence, 60 min; stronger effect = lower value; max response, %; 330,000 tested, 1.2% active; active = max response of -50% or lower; inconclusive = between -30% and -50%; inactive = -30% or higher; also: value at the top dose of about 77 µM
#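 Luminescence from ADP-Glo served as readout of PI5P4Kalpha activity in a qHTS format. Reaction: enzyme, substrate, compound, ATP at 5 microM final, 60 min at RT.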
# Pin1 inhibitor – inhibitors of human Pin1; Q13526; Pin1 FP peptide displacement, HiFluor488, 10 min; Potency, µM (series often up to 115 µM), inactives show top-dose activity, negative = inhibition, most hits filed as inhibitors; 390,000 tested, 0.009% active; AID 504891; active = well fitted inhibition curve with a large enough effect in the polarisation, with a control signal flat, not every such curve was filed as active; inconclusive = small, poorly fitted or top-dose-only effect, or effect the other way, or a change in a side signal; inactive = no such curve, though single readings can be large or run the other way; the % refers to the polarisation; also: potency is read from the fitted curve at half-maximal effect
# Target sequence (Q13526 whole entry, looked up): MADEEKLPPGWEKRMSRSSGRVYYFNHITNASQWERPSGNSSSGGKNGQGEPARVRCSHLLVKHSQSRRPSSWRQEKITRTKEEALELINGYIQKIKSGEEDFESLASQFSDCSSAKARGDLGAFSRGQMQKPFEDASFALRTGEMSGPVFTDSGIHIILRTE
# GoLoco inh red – blocks human Gai1 binding to RGS12 GoLoco peptide, red readout; P63096; Gai1:RGS12 GoLoco peptide FP, rhodamine, 10 min; Potency, µM (titrated, usually from 61.6 µM), inactives show top-dose activity, negative = inhibition, usual class: inhibitors; 230,000 tested, 0.44% active; AID 880; active = well fitted inhibition curve with a large enough effect, not every such curve was filed as active; inactive = no such curve, though single readings can be large or run the other way; also: potency is read from the fitted curve at half-maximal effect; nearly all actives have a fitted effect of over 30% in size
# GCN5L2 inh – blocks human GCN5L2 histone acetyltransferase; Q92830; AID 504327; 390,000 tested, 0.21% active; Potency, µM (doses to about 58.9 µM), without a hit: top-dose activity change, negative = inhibition, actives largely listed as inhibitors; GCN5L2 HAT assay, ThioGlo1 CoA-SH fluorescence; also: potency is read from the fitted curve at half-maximal effect
#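 GCN5L2 (20nM final) in 50mM HEPES, 0.1mM EDTA pH 7.5, 0.01% Tween-20 was preincubated 15 min at room temperature with compound, then given ThioGlo1 (50uM), H3(1-25) peptide (75uM) and acetyl-CoA (70uM); CoA-thiol fluorescence (Ex340/Em540) was read at 0 and 20 min.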
# PI4K2A block – PI4K2A (human) kinase inhibition. Q9BTU6. purified PI4K2A, ADP-Glo luminescence, 1 h; stronger effect = lower value. activity change, negative = inhibition, % at 76.9 µM. 420,000 tested, 0.13% active. AID 1346378; in the data active = activity change below about -50%; inconclusive = mostly about -30% to -49%;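 also: -100% = wells without enzyme as full effect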
# Target sequence (Q9BTU6 whole entry, looked up): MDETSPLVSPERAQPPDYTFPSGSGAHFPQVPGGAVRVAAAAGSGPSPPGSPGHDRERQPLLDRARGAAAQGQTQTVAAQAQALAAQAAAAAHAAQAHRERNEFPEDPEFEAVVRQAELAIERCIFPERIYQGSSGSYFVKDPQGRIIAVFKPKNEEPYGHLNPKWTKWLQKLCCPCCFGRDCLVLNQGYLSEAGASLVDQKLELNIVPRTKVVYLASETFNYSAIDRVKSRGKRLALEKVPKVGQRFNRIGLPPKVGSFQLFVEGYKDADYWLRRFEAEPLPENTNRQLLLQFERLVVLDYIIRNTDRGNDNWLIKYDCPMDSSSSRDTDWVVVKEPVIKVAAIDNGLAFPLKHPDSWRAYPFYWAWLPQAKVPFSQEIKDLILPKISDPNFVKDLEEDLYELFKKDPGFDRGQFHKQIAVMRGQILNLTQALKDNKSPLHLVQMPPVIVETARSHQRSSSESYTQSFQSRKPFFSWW
#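 ADP-Glo luminescence measured ADP generated by PI4K2A enzyme (4 ug/mL before mixing) with 1.2 mM PI substrate (pre-mix) and 300 microM ATP (pre-mix). Tris pH7.5 buffer with MgCl2, Triton X-100; 1 h reaction at ambient temperature.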
# * hit, by the source's call; i = inactive; ? = inconclusive; / = no result given; [ ] = remark or other dose. Unless noted, calls follow the shape of the dose curve; as a rule, active = well fitted curve in the direction sought with a large enough effect; inconclusive = small, poorly fitted or top-dose-only effect, or another doubt; inactive = no such curve, though single readings can be large; an effect the other way counts as inactive or inconclusive. Unless noted, % is scaled to controls: 0 for no effect and ±100 for the full control effect.
SMILES,PGK inhibitor,PI5P4Ka inh,Pin1 inhibitor,GoLoco inh red,GCN5L2 inh,PI4K2A block
N#Cc1c(-c2ccccc2)[nH]c(=O)[nH]c1=O,2%,-92*,-9%,-6%,-12%,3
CN(CC(=O)NC1CC1)S(=O)(=O)c1ccc(Br)cc1,2%,1,0%,/,1%,1
CCN1C(=O)C(CC(=O)Nc2ccc(OC)cc2)N(Cc2ccco2)C1=S (stereo unspecified),i,2,-7%,-44%,0%,4
COc1cc(N/N=C/c2ccc(N(C)C)cc2)ncn1,-5%,-8,-1%,19%,-9%,-53*
COC(=O)C/C=N/N=C1/NC(=O)/C(=C/C(=O)O)S1,-4%,-71*,?,1%,-8%,-21
Cc1c(C(=O)O)sc2nc(/C=C/c3ccccc3OC(F)F)[nH]c(=O)c12,-16%,-63*,?,/,-22%,0
Cc1cc(C)c(Nc2n[nH]c(=S)s2)cc1C,-9%,-90*,/,/,/,1
Cc1ccc(C(=O)NN2C(=O)/C(=C/c3cn(C)c4ccccc34)SC2=S)cc1,0%,-2,?,22µM*,-3%,7
Cc1cccc(NC(=O)CN2C(=O)N/C(=C/c3ccc(C)o3)C2=O)c1,-4%,-51*,?,14%,-23%,2
CC1C[N+](=C2C=C(N3CCOCC3)CC(C)(C)C2)CC(C)O1 (stereo unspecified),-5%,?,0%,25µM*,-2%,0
CC1=NN(c2ccc(C)c(C)c2)C(=O)/C1=C\C=C\c1ccc([N+](=O)[O-])o1,-13%,-52*,/,13%,?,?
Cc1cccc(C(=O)Nc2scc(-c3ccc(Br)cc3)c2C(=O)O)c1,-1%,?,?,/,/,-7
CCCCC1=CC2=CC(=O)C(C)(OC(=O)CC)C(=O)C2=CN1c1cccc(C#N)c1 (stereo unspecified),0%,-2,?,0%[14.2 µM],/,-15
CCCCCn1ccc(=N)cc1,4%,-1,5%,13µM*,-2%,0
CCn1nc(CC(C)C)cc1C(=O)N1CCCC(Nc2ccc(OC)cc2)C1 (stereo unspecified),-3%,-7,-3%,/,-3%,-3
CCOc1ccc2nc(N3C(=O)C(O)=C(C(=O)c4ccco4)C3c3ccco3)sc2c1 (stereo unspecified),i,?,10%,/,-21%,-6
Nc1c(C(=O)NC2CC2)sc2nc3c(c(-c4ccco4)c12)CC/C3=C/c1ccco1,?,-96*,/,53%,?,-74*
N#Cc1c(NC(=O)c2ccccc2Cl)n(Cc2ccccc2)c2nc3ccccc3nc12,-6%,-11,-20%,118%,?,-50*
Cc1ccc(N2C(=O)c3ccccc3C2C(=O)c2ccc(O)cc2O)cc1 (stereo unspecified),?,-66*,/,-9%,-8%,-12
Cc1ccc([C@H]2C[C@@H](O)[C@H](n3cc(C4CC4)nn3)CN2C(=O)C2CCCCC2)cc1,4%,8,/,/,/,7
CCCN(CCO)CCCc1ccccc1,-2%,-7,-9%,4%,-12%,6
COc1ccc(-c2nnc3n2N=C(c2cc(OC)ccc2OC)CS3)c(OC)c1,/,/,-4%,/,/,/
CCOC(=O)c1c(NC(=O)c2ccccc2N(C)S(=O)(=O)c2ccccc2)sc2c1CCCC2,-9%,1,10%,3%,32µM*,3
CCCS(=O)(=O)NC(=O)C1(C)CCCN(C(=O)c2cccc(OC(F)(F)F)c2)C1 (stereo unspecified),/,-11,/,/,/,1
O=C1C(Cl)=C(Nc2ccc3cn[nH]c3c2)C(=O)c2ccccc21,-3%,-87*,7%,7.9µM*,-3%,-7
SMILES,PGK inhibitor,PI5P4Ka inh,Pin1 inhibitor,GoLoco inh red,GCN5L2 inh,PI4K2A block
O=C1C2C(C(=O)N1/N=C/c1cc([N+](=O)[O-])ccc1O)C1C=CC2C12CC2 (stereo unspecified),i,/,27%,8%,-7%,1
CCC(=O)N1CCc2cc(S(=O)(=O)NCCC(=O)N3CCN(c4ccccn4)CC3)ccc21,2%,2,8%,2%,1%,2
O=C1Nc2cc(C(=O)NCCN3CCCCCC3)ccc2S/C1=C\c1ccccc1,-3%,-11,8%,/,1%,-4
COc1c(Br)cc(/C=N/n2c(-c3ccccc3)n[nH]c2=S)c(O)c1Br,-7%,-55*,3%,/,?,-6
CCNc1ncc2nc(CCc3ccccc3)c(=O)n(C3CC3)c2n1,/,/,/,3%,-16%,/
NC1=NC(=O)/C(=C/c2ccc(-c3ccc(S(N)(=O)=O)cc3)o2)S1,-12%,-12,?,/,-3%,-16
CCOc1cc(/C=C\c2[nH]c(=O)[nH]c(=O)c2[N+](=O)[O-])ccc1OC(C)CC (stereo unspecified),i,/,33%,-3%,-13%,-27
CCn1c(SCC(=O)Nc2ccc(C(N)=O)cc2)nc2sc(C)c(C)c2c1=O,/,/,/,/,/,-1
CC(=O)c1ccc(OCC(=O)N2CCN(S(=O)(=O)c3ccc(Br)s3)CC2)cc1,0%,0,-4%,/,-11%,-5
Cc1c(C=Nc2ccc(S(=O)(=O)N(C)C)cc2)c(O)[nH]c(=O)c1C#N,i,-90*,?,/,/,-1
CN(CC(=O)NC1CC1)S(=O)(=O)c1cc(Cl)ccc1Cl,-4%,3,2%,/,-2%,-2
O=C(O)CSc1nc2ccccc2n1C1CCCCC1,3%,0,0%,6%,20%,0
CC1=NN2C(=N)/C(=C\c3ccc(SCc4ccccc4)o3)C(=O)N=C2S1,-8%,?,?,52%,-27%,1
Cc1ccc(C(=O)c2coc3cc([N+](=O)[O-])c(O)c([N+](=O)[O-])c23)cc1,-9%,-82*,?,-21%,-13%,-7
O=C(CSc1nc2ccccc2c2nc3ccccc3n12)NCc1ccco1,-10%,-19,?,-3%,-10%,-53*
O=c1c2c([N+](=O)[O-])cc([N+](=O)[O-])cc2sn1Cc1ccccc1,-5%,-80*,1%,/,1.3µM*,-7
O=C1NC(=S)SC1=Cc1ccccc1Br,-4%,-72*,-3%,/,/,-2
Cn1c(O)c(/C=C2\C=Nc3ccccc32)sc1=Nc1ccc(C(=O)O)cc1,-6%,-66*,?,1%,-15%,-3
COc1ccc(NC(=O)c2ccc(S(=O)(=O)N3CCCCC3)cc2)c(OC)c1,-1%,-4,-6%,/,-2%,-7
COc1ccc(-c2cc3ccc(O)c(CN4CCN(C)CC4)c3oc2=O)cc1OC,i,/,/,/,-30%,2
CCn1c(C)c(C)c2cc(C(=O)NCCc3cc(OC)c(OC)c(OC)c3)ccc21,11%,/,16%,/,-13%,2
Cc1cc(O)c(C(=O)/C=C/c2ccc(C(C)C)cc2)c(=O)o1,-9%,-63*,?,/,-3%,-2
Cc1cccc(NC(=O)Cc2ccc(NC3=NC4CS(=O)(=O)CC4S3)cc2)c1 (stereo unspecified),-3%,-7,3%,/,22µM*,-1
O=C1C2C(C(=O)N1/N=C/c1cc([N+](=O)[O-])c(O)cc1O)C1C=CC2C12CC2 (stereo unspecified),-28%,-74*,-12%,-4%,-3%,-7

# Screening results (PubChem)
